Rows were chosen to be rich in hits. Some 19% of all compounds tested hit in one or more screens of this group.
IL1B secr inh: inflammasome signaling inhibition, IL-1 beta readout; THP-1 LPS/ATP IL-1B secretion, AlphaLISA, 16 h; active compounds read low; activity change, % at 57.5 µM; actives 4.7% (n = 360,000); in the data active means activity change below about -50%; inconclusive means mostly about -30% to -49%; further: on the % scale 0 is the no-effect control and ±100 the full control effect
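THP-1 cells pretreated 1 hr with compounds (up to 57.5 uM final), then stimulated with LPS (250 ng/mL final) plus ATP (1.25 mM final); secreted IL-1B measured by AlphaLISA after 16 hr, decreased signal indicating inhibition.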
HepG2 tox: counter-screen for TGF-b inhibitors: cytotoxicity in HepG2 cells; AID 588856; Potency, µM (highest dose often 46.1 µM), for inactives: top-dose activity change, negative = cytotoxicity, hits mostly cytotoxic; HepG2 CAGA-GFP viability, ATP luminescence, 18 h; actives 0.76% (n = 410,000); further: potency means the concentration at half of the fitted maximal effect
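CellTiter-Glo luminescence gave cytotoxicity after 18 hours at 37 degrees C. The cells were HepG2 CAGA-GFP in 1% FBS DMEM, stimulated with 500 pg/mL TGF-beta after compound addition. %Activity was normalised to no-cell wells (complete cell-killing) and DMSO (no toxicity), and curves were fitted and classified.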
TGFb SMAD3 inh: inhibitors of TGF-b signaling. Potency, µM (doses to about 46.1 µM), for the others: at the top dose activity, negative = inhibition, most hits filed as inhibitors. actives 1.2% (n = 410,000). AID 588855. HepG2 CAGA-GFP TGF-b/SMAD3 reporter, GFP fluorescence, 18 h; TGF-beta stimulated, 500 pg/mL final; further: potency means the concentration at half of the fitted maximal effect; on the % scale 0 is the no-effect control and ±100 the full control effect; nearly all actives have a fitted effect of over 65% in size
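GFP signal (ex488/em500-530) from TGF-beta-stimulated HEPG2 CAGA-GFP cells, 500 pg/mL final, 18 h at 37 degrees C in DMEM plus 1% FBS, normalized to unstimulated and DMSO-stimulated controls.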
TDP1 cell noCPT: qHTS for Inhibitors of human tyrosyl-DNA phosphodiesterase 1 (TDP1): qHTS in cells in absence of CPT; DT40 Tdp1-/- hTDP1 cells, no CPT, ATP luminescence, 48 h; Potency, µM (series often up to 46.2 µM), for the others: at the highest dose activity change, negative = growth inhibition, actives largely listed as inhibitors; actives 15% (n = 420,000); AID 686978, 2013; further: potency means the concentration at half of the fitted maximal effect; on the % scale 0 is the no-effect control and ±100 the full control effect; nearly all actives have a fitted effect of over 55% in size
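Luminescent ATP content (CellTiter-Glo) served as the growth readout. Knockout chicken DT40 cells expressing human TDP1 were exposed to compounds without camptothecin for a minimum 48 hr at 37 °C.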
DT40 TDP1 CPT: DT40-hTDP1 cell growth loss with CPT; chicken DT40 Tdp1-/-;hTDP1 cells + 20 nM CPT, ATP luminescence, 48 h; Potency, µM (top dose mostly 46.2 µM), inactives show at the top dose activity change, negative = growth inhibition, most hits filed as inhibitors; actives 12% (n = 420,000); further: potency means the concentration at half of the fitted maximal effect; on the % scale 0 is the no-effect control and ±100 the full control effect; nearly all actives have a fitted effect of over 55% in size
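Chicken DT40 Tdp1-/- cells complemented with human TDP1, 400 cells/well, exposed to compounds plus 20 nM camptothecin for at least 48 h at 37 C; viability read as ATP content by CellTiter-Glo luminescence.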
S-ASM inh: inhibitors of human secretory acid sphingomyelinase | P17405 | placental ASM, HMU-PC fluorogenic substrate, 60 min | Potency, µM (doses to about 57.5 µM), for the others: at the highest dose activity change, negative = inhibition, hits mostly inhibitors | actives 0.006% (n = 340,000); further: potency means the concentration at half of the fitted maximal effect
Target sequence (P17405 47-631 limits assumed): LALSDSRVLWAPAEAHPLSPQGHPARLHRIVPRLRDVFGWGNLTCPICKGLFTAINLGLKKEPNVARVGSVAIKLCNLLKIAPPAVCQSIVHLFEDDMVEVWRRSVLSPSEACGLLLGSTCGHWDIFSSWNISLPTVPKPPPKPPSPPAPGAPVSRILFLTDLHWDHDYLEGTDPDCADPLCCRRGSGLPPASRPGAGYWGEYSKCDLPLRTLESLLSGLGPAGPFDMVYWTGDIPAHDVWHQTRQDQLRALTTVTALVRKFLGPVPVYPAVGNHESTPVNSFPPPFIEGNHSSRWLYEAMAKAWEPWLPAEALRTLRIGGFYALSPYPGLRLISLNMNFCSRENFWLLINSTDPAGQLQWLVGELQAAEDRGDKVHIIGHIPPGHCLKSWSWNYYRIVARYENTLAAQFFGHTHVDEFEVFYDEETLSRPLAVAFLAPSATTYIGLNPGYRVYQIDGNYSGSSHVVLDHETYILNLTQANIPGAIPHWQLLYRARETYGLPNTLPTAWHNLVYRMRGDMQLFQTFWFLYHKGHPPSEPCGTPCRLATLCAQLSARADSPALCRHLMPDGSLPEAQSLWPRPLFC
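Fluorogenic HMU-PC substrate (9 uM final) is turned over by placental ASM in 60 min at 37 C after a 10 min compound preincubation. Reaction ended by alkaline stop (pH 10), with fluorescence read at 386/447 nm.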
Starred values were filed as active, the others as inactive; i = inactive; ? = inconclusive; nt = not tested or not shown. Unless noted, the call rests on the fitted dose curve; in most records, active means well fitted curve in the direction sought with a large enough effect; inconclusive means small, poorly fitted or top-dose-only effect, or another doubt; inactive means no such curve, though single readings can be large; an effect the other way counts as inactive or inconclusive.

SMILES | IL1B secr inh | HepG2 tox | TGFb SMAD3 inh | TDP1 cell noCPT | DT40 TDP1 CPT | S-ASM inh
CCOc1ccc(N2CC(C(=O)Nc3cccc(C(=O)NC4CC4)c3)CC2=O)cc1 (configuration not stated) | 6.4 | -2.7% | -2.9% | 4.1% | -1.1% | 3.2%
COc1ccc(CNC(=O)c2ccc(N3CCCC3)c(NC(=O)NCc3ccc(C)cc3)c2)cc1 | nt | -20.5% | -7.3% | ? | 16.4µM* | nt
CCCCc1nnc(NC(=O)C2CC(=O)N(c3ccc4c(c3)OCCO4)C2)s1 (configuration not stated) | 34.4 | 3.4% | -7.0% | 0.0% | 25.9% | 1.1%
CC1CCN(S(=O)(=O)c2cc(C(=O)Nc3ccc(Br)cc3F)n(C)c2)CC1 | nt | -29.8% | 11.2µM* | ? | ? | nt
CCC(c1nnnn1-c1ccc2c(c1)OCCO2)N1CCN(c2ccc(OC)cc2)CC1 (configuration not stated) | -7.4 | nt | nt | ? | 20.6µM* | nt
CN1C=CC(=O)[C@@H](OC(=O)Nc2ccc(Br)cc2)[C@H]1c1ccccc1Br | -6.7 | 6.8% | -52.4% | 14.6µM* | ? | -3.6%
COc1cccc(CN(C)C(=O)CC2C(=O)NCCN2C2Cc3ccccc3C2)c1 (configuration not stated) | -8.3 | -15.3% | 0.3% | -28.0% | -27.9% | -2.6%
O=[N+]([O-])c1ccc(C=NNC(=S)NN=Cc2ccc([N+](=O)[O-])cc2)cc1 | 27.6 | 0.3% | -3.8% | -13.6% | ? | -2.7%
O=C(CN1C(=O)CCC1=O)NCC12CC3CC(CC(C3)C1)C2 | ? | -19.9% | 26.7% | 25.9µM* | ? | 4.7%
Cc1ccc(S(=O)(=O)NCCc2nnc3ccc(SCC(=O)Nc4ccc(F)cc4F)nn23)cc1 | nt | -9.5% | 19.4% | 4.6% | -22.3% | nt
O=C(NCCC1=CCCCC1)NC12CC3CC(CC(C3)C1)C2 | -7.0 | -25.1% | 1.2% | ? | -29.3% | -1.7%
COc1cc(OC)c(S(=O)(=O)NC(C)C)cc1S(=O)(=O)NC(C)C | 8.4 | -6.3% | 9.0% | -4.4% | 12.6% | 3.6%
COc1ccc(C(=O)NNC(=O)c2ccc(C)cc2)cc1S(=O)(=O)N1CCCC1 | 0.1 | 24.9% | -7.2% | ? | ? | -4.4%
CCOC(=O)c1sc(-c2ccccn2)nc1C | 18.5 | 7.1% | -0.7% | 1.2% | 3.8% | 2.0%
COc1ccc2sc(-c3ccc(S(C)(=O)=O)cc3)c(C#CCO)c2c1 | -54.8* | -35.4% | ? | 20.6µM* | 14.6µM* | 37.4%
O=C(Nc1cccc(S(=O)(=O)N2CCCCC2)c1)Nc1ccc(Cl)cc1Cl | -86.9* | 10.2% | ? | ? | ? | -20.3%
CC(C)[C@H]1c2ccc(F)cc2CC[C@@]1(CCN(C)CCCc1nc2ccccc2[nH]1)OC(=O)C1CC1 | nt | -108.7% | 11.2µM* | 4.47µM* | 5.01µM* | nt
O=C(NCC1CC1)C1Cc2c(-c3ccccc3Oc3ccccc3)ccnc2O1 (configuration not stated) | -8.1 | -23.0% | 1.5% | -43.9% | ? | nt
O=C(N/N=C/c1cccs1)c1cc(-c2cccc3ccccc23)n[nH]1 | -52.0* | -32.5% | 0.9% | ? | ? | -20.9%
COc1ccc(CCNc2ncnc3[nH]ncc23)cc1OC | 3.7 | -9.4% | -3.9% | 14.6µM* | 14.6µM* | 3.0%
COc1ccc(/C=C/c2ccc3cccc(O)c3n2)c(OC)c1OC | -90.8* | -51.2% | ? | 10.3µM* | 9.2µM* | 16.2%
CCOC(=O)[C@@H]1[C@H]2COc3cc(OC)ccc3[C@H]2N2C(=O)N(c3ccc(F)cc3)C(=O)[C@@]12C | -15.3 | 7.2% | 6.4% | ? | -23.9% | -11.5%
CCCCCCCCNC(C)C(O)c1ccc(SC(C)C)cc1 (configuration not stated) | -85.7* | -102.5% | ? | 16.4µM* | 18.4µM* | -6.2%
Cc1ccc(-n2c(C)cc(C(=O)COc3cccnc3[N+](=O)[O-])c2C)cc1 | -3.3 | 3.1% | ? | 10.3µM* | 18.4µM* | -0.2%

High-throughput results: PubChem BioAssay, National Center for Advancing Translational Sciences (NCATS)
